The supplement of paper PMC6555819

Each sequence was assayed on VDR:RXRa (NR concentration 270 nM, RXRa partner concentration 90 nM) (assay: PBM binding z-score (relative to random genomic background probes); higher = stronger binding; sequences stand for … in GC…GCGATTGACAGCGTAGAATGAAGG).
Experimental: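 Protein-binding microarray (Agilent 4x180K custom design, double-stranded 60-nt probes: 5' GC cap, 34-nt variable region, 24-nt constant primer region; full probe sequence given). Purified or IVT nuclear receptor:RXRα heterodimers (3:1 NR:RXRα, mostly 270:90 nM) or homodimers were incubated for 1 h in PBS with 2% milk and no ligand, then detected with Alexa488 antibodies. Fluorescence from o1-orientation probes (~5 replicates averaged) was converted to z-scores against 500 random hg19 background probes. Variable regions are seed direct-repeat (DR0–DR5) sites, all their single-nucleotide variants and half-site ablations.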
TAGCCTAGTTCATGGGCCAGTATACCACGCGAAC gave a PBM binding z-score of 0.685. GCTAGTTGGTCAGTATAAGGTCACACACCGGTCG showed a PBM binding z-score of 3.24. CGCCCAAGGTCATAGGAGGTCAGTGAAGACAGAT showed a PBM binding z-score of 6.21. CTCGAAAGGTCGTGCTCAGGTCAGTATACCAAAC was tested, and the PBM binding z-score was 5.19. Sequence CCTACCGGGCCACGAAAGGTCATTGATTCAGTGA has a PBM binding z-score of 4.1. Sequence CTCGAAAGGTCGGGTGAGGTGAGTATACGGATAA has a PBM binding z-score of 3.18. For ATCTCTTGGTAACCAAGTTCAGTGAATGCCGAAC, the PBM binding z-score was 2.38. CGTCCAAGGTCATAGGAGGTCAGTGAAGACAGAT gave a PBM binding z-score of 6.46. In the case of GTGCCAAGGTGAATAGGTCGTTGATGAGTAGGCG, the PBM binding z-score is reported as 0.576. CGCGAAAGGTCGGTTGAGGTGAGTATACGGATAA gave a PBM binding z-score of 2.25. Sequence CGTCCAAGGTCATAGGAGGTAAGTGAAGACAGAT has a PBM binding z-score of 4.61. CCTACTGGGCCAAGAAAGGTCATTGATTCAGTGA gave a PBM binding z-score of 3.68. ACTAGCAGGCCAAGGGTCACTCACGATTAGTCCG showed a PBM binding z-score of 2.69. Work on ATATGTAAGTTAGCTGGGGTCATTCAGACTAGGC yielded a PBM binding z-score of 5.25. For AGACTGAGGTTATACGTAGATCAGGGAAGAAAGT, the PBM binding z-score was 1.42. In the case of GCATATAGGTCATACAAGGTGAAAGTCCGATTGT, the PBM binding z-score is reported as 4.55. In the case of CAAACTAGGTCACGAAAGGTCAAAGTAGAATGAC, the PBM binding z-score is reported as 6.69. CAAACTAGGTCAAGACGTCAAAGTCCGCTTCCCG showed a PBM binding z-score of 1.62. ACTAGTTCGTCAGCTGAGGTCACACACAATTCGG showed a PBM binding z-score of 4.7. Work on GCGACTGGGGCACCAGCAGGTTACCATAACTTAA yielded a PBM binding z-score of -0.157. AGAACGAGGGCAATGAGTTGATAGCGCGGGTGGC was tested, and the PBM binding z-score was 5.04. With GCTATTAGTTGAAAGGGCCACCGAATGATTCTCG the PBM binding z-score was -0.0971. In the case of CGTCCAGGGTCAAAGGTCAGTGAAGAGATGACGG, the PBM binding z-score is reported as 6.53. ACTATTAGTTGAGACGAGTGCAACCGATAGGTTG was tested, and the PBM binding z-score was 0.942. CAAACTAGGTTACCGGAAGGTCAAAGTCCGCATG gave a PBM binding z-score of 4.16. CGAACGAGGGCATGATTTGATAGCAAATGCCGAT gave a PBM binding z-score of 0.55. Sequence CAAACTAGGTCAGAGGTCAAAGTCGAGCCAACCA has a PBM binding z-score of 6.04. With ATCTCTAGGTAAGAGTTCAGTGAATCCCGAGGAT the PBM binding z-score was 2.22. For TAGCCTAGGTCAGATCGGGCCAATATACGCTATA, the PBM binding z-score was 1.01. For CCTAGCAGGCCAATCTGGGTCACTCATGGCTTGA, the PBM binding z-score was 0.303. For CCGACTGGCGCAAGGTTACCATAACGCACAGCCA, the PBM binding z-score was 0.151. ACAGAAAGGTGAGTGAAGGTAACTCAGCTGGACG was tested, and the PBM binding z-score was 0.368. CCTCGGAGGAGAGAAGGTCAGAGCTGTCCGCTTT gave a PBM binding z-score of 0.722. In the case of CGTCCAAGGACAGAGAGGTCAGTGAATGCCGAGT, the PBM binding z-score is reported as 3.03. AGAATGAGGTTATACGTAGAACAGGGAAGAAAGT showed a PBM binding z-score of 1.26. For AGAATGATGTTACCAAAGATCAGGGAAACGCTTG, the PBM binding z-score was -0.205. Sequence CCTACTGGGCCATCAGGGCATTGATATCAACGTT has a PBM binding z-score of -0.589. Work on GATGCTAGGTCAGGTTGGTCAGCTAACGGGTACG yielded a PBM binding z-score of 0.88. With TCTTGTAGATCTATAGAGGTTAAGAAAGTGCGCT the PBM binding z-score was 1.65. In the case of CCTTACGGGTCACGAGGTTAAAGCACGACGAGCG, the PBM binding z-score is reported as 5.59.
